From PubChem BioAssay
Values without a mark were called inactive. For part of these data: Entries with a potency or affinity are not part of this list. Active and inactive are the calls of the source. Unless noted, no rule for the calls is given here.

Tests used:
[1] = antimalarial activity against Dd2 strain (AID 2302;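 active = growth inhibition above 50% at the single 2 µM test dose, taken to imply half-maximal potency below 2 µM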;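 also: 0% = DMSO untreated growth and 100% = chloroquine plus artemisinin killed control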); details: P. falciparum Dd2 in RBCs, LDH growth readout, 72 h; at 2 µM; stronger effect = higher value
[2] = HepG2 cytotoxicity, primary screen, cytotoxicity control for P. falciparum antimalarial project, cell-based, ATP luminescence (AID 2303;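 active = inhibition above 50%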;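 also: 0% = DMSO wells and 100% = digitonin-killed cells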); details: HepG2 viability, 24-48 h, at 10 µM, stronger effect = higher value
[3] = target: L-lactate dehydrogenase (Plasmodium falciparum (isolate CDC / Honduras)) (UniProt Q27743); experiment: PfLDH activity inhibition – cell lysate, 3D7 strain, counter-screen for P. falciparum growth inhibition project (AID 2304);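 also: 0% = vehicle and 100% = reference inhibitor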; details: P. falciparum 3D7 crude extract, LDH APAD/NBT absorbance; at 2 µM; stronger effect = higher value
[4] = inhibition of 3D7 malaria parasite growth – strain 3D7 (AID 2306);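 also: 0% = DMSO wells and 100% = chloroquine plus artemisinin control wells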; details: P. falciparum 3D7 erythrocytic growth, LDH absorbance, 72 h; at 2 µM; stronger effect = higher value
[5] = target: Calcium-dependent protein kinase 1 (Plasmodium falciparum (isolate 3D7)) (UniProt P62344); experiment: PfCDPK1 kinase inhibitors, biochemical, TCAMS library (AID 1159585; cut-off not given, nearly all actives have IC50 up to about 0.98 µM;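 also: inhibitors leave more ATP so luminescence rises with inhibition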); details: recombinant PfCDPK1, Kinase-Glo ATP depletion luminescence
[6] = target: Plasmodium falciparum protein kinase 6 (PK6, PF3D7_1337100) (UniProt Q8IDW1); experiment: PfPK6 kinase inhibitors, biochemical, TCAMS library (AID 1159586); details: recombinant PfPK6, Kinase-Glo ATP depletion luminescence
[7] = target: Protein kinase 7 (PK7), Plasmodium falciparum 3D7 (PF3D7_0213400) (UniProt Q7YTF7); experiment: inhibition of Plasmodium PK7 catalytic activity – biochemical, TCAMS antimalarial set, Kinase-Glo luminescence (AID 1159587); details: recombinant PfPK7, Kinase-Glo ATP depletion luminescence
[8] = target: Calcium-dependent protein kinase 4 (Plasmodium falciparum (isolate 3D7)) (UniProt Q8IBS5); experiment: PfCDPK4 kinase inhibitors, biochemical, TCAMS library (AID 1159588; cut-off not given, nearly all actives have IC50 up to about 0.91 µM); details: recombinant PfCDPK4, Kinase-Glo ATP depletion luminescence
Sequence of Calcium-dependent protein kinase 4 (Plasmodium falciparum (isolate 3D7)) (Q8IBS5 whole entry, looked up): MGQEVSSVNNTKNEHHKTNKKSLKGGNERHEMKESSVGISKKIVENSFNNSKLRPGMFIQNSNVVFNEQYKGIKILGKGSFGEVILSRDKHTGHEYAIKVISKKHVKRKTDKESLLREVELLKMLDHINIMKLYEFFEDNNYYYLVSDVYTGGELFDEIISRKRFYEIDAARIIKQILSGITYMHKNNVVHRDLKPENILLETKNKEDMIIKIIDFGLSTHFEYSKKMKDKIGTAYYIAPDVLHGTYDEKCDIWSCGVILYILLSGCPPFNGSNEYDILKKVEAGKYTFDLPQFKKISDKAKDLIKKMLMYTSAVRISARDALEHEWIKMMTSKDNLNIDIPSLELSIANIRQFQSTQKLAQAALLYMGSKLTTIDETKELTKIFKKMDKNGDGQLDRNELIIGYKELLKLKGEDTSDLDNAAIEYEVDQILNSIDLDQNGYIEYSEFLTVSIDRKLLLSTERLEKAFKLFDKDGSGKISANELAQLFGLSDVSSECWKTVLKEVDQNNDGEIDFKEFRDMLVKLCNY

Sequence of L-lactate dehydrogenase (Plasmodium falciparum (isolate CDC / Honduras)) (Q27743 whole entry, looked up): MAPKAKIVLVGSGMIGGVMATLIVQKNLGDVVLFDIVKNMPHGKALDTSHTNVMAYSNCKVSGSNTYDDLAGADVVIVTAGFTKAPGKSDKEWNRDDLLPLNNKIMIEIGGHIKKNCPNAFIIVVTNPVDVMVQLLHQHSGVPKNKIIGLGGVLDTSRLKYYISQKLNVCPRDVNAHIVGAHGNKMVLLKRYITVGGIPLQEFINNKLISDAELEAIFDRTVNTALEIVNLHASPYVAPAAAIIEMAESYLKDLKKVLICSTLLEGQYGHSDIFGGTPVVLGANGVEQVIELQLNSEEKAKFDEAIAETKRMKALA
Sequence of Protein kinase 7 (PK7), Plasmodium falciparum 3D7 (PF3D7_0213400) (Q7YTF7 1-343): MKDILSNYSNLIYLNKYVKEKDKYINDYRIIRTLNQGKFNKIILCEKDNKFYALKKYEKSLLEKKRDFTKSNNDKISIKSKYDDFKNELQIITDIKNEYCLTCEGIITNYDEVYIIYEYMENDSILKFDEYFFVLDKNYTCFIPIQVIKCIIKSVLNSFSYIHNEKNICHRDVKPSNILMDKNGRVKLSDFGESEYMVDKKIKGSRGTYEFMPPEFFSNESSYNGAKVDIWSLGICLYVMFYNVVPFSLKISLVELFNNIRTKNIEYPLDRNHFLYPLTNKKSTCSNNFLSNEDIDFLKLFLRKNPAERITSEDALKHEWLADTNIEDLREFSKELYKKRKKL
Sequence of Plasmodium falciparum protein kinase 6 (PK6, PF3D7_1337100) (Q8IDW1 1-305): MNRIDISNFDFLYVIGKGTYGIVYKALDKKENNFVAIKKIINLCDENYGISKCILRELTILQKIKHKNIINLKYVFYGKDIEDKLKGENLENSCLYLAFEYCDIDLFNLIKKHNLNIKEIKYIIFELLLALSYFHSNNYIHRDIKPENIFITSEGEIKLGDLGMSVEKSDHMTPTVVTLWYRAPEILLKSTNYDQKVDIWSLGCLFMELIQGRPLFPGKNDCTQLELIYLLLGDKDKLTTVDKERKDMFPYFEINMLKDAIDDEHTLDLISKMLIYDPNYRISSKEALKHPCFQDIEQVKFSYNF
Sequence of Calcium-dependent protein kinase 1 (Plasmodium falciparum (isolate 3D7)) (P62344 whole entry, looked up): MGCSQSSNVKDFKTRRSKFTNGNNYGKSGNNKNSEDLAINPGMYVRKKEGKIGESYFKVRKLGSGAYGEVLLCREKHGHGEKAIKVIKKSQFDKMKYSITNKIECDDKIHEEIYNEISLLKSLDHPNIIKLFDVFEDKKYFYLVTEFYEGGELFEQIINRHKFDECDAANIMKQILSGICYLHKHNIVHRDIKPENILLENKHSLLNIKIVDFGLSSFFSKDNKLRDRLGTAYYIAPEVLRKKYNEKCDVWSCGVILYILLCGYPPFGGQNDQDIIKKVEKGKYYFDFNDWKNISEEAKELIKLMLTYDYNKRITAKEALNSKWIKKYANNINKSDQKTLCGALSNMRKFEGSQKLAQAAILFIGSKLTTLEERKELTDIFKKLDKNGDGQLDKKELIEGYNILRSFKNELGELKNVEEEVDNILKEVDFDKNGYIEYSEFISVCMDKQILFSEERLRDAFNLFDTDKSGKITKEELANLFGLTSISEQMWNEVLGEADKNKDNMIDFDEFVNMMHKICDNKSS

Row | Compound | growth inhibition [1] | inhibition [2] | inhibition [3] | growth inhibition [4] | outcome [5] | outcome [6] | outcome [7] | outcome [8]
1 | CN1CCCC1CCNCc1cccc(-c2cnc(N(C)C3CCCCC3)nc2)c1 (centres undefined) | 95% (active) | 98% (active) | 2% | 99% (active) | inactive | inactive | inactive | inactive
2 | N#Cc1ccc(CN2CCC(Oc3ccc(NC(=O)c4ccco4)cc3Cl)C2)cc1 (centres undefined) | 95% (active) | 13% | -2% | 95% (active) | inactive | inactive | inactive | inactive
3 | O=S(=O)(NC1CCN(c2ccnc3cc(Cl)ccc23)C1)c1ccc(C(F)(F)F)cc1 (centres undefined) | 98% (active) | 20% | 2% | 100% (active) | inactive | inactive | inactive | inactive
